Consider 19 compounds from PubChem BioAssay.

Usually viability stands for a read-out of living cells in per cent, often relative to untreated cells.

The nature of this test: reversal of MRP1-mediated doxorubicin resistance, pilot screen, H69AR cells, doxorubicin co-treatment (AID 601). Conditions: H69AR cells, CellTiter-Glo, 72 h; compound alone cytotoxicity; at 10 µM. Background: In ATP-based viability assays light output follows the ATP content of the culture.
As to `O=C(Cn1cc2c(n1)CCCCC2)N1CCc2ccccc21`, the viability was 87.8%. With `CC(C)c1nccn1S(=O)(=O)c1cc(Cl)ccc1Cl` the figure was 90.3%; with `CC(=O)Nc1cccc(NC(=O)CSc2nn3c(=O)c(C)nnc3s2)c1`, 90.8%. As to `CCOc1ccc2nc(Nc3nc4c(c(=O)[nH]3)CCC4)nc(C)c2c1`, the viability stood at 103%. As to `C(=N\c1c(-c2ccccc2)nc2n1CCS2)/c1ccccc1`, the viability was 100%. For `CCN(CC)S(=O)(=O)c1ccc2oc(C(=O)N3CCOCC3)c(C)c2c1`, the viability was 96.5%. Regarding `CCOC(=O)C1CCN(Cc2ccc(OC)c(C)c2OC)CC1`, the viability was 86.9%.

`Cc1cc(N)n2nc(-c3ccccc3)cc2n1`: the viability is 80.1%. Then `Cc1nnc(SCC(=O)Nc2sc3c(c2C#N)CCCC3)[nH]c1=O`, with 102%. Then `Cc1cc(NC(=O)COc2cccc(C)c2C)no1`, with 108%.

In the case of `Cc1cc(C)c(NC(=O)CSc2nc3c(c(=O)n2C)SC(C)C3)c(C)c1` (centres undefined), the viability is 90%. Then `CC(=O)c1ccc(OCC(O)CN2CCN(CCO)CC2)cc1` (centres undefined), with 96.3%. `CCn1cc(C(=O)NCC2CCCO2)c(=O)c2cc(S(=O)(=O)N(C)C)ccc21` (centres undefined): the viability came to 88.6%. Then `C=CCSc1nc(N)c2c(C)c(C)sc2n1`, with 88%; and `CC1CCCN(C(=O)c2cc3c(-c4ccc(Cl)cc4)nn(C)c3s2)C1` (centres undefined), with 92.5%; and `COc1cccc2cc(C(=O)OC3CCN(C)CC3)c(=O)oc12`, with 105%.

Take `COC(=O)c1cn(C(=O)c2ccc(Br)o2)c2ccccc12`: the viability was 88.3%. On to `COc1cc(NC(=O)C2C3C=CC(C3)C2C(=O)O)c(OC)cc1Cl` (centres undefined), for which the viability was determined as 98.3%. Then `COc1ccc(C2CC(c3ccc(C)cc3)Nc3ncnn32)cc1` (centres undefined), with 101%.
